PLK1 PBD inh = qHTS for Inhibitors of PLK1-PDB (polo-like kinase 1 - polo-box domain): Primary Screen | AID 720504, 2013 | Plk1 PBD binding of FITC phosphopeptide, fluorescence polarization | actives 2.8% (n = 360,000) | Potency, µM, inactives show max response, negative = inhibition, actives largely listed as inhibitors; further: potency means the concentration at half of the fitted maximal effect; series mostly up to about 57 µM; on the % scale 0 is the no-effect control and ±100 the full control effect; nearly all actives have a fitted effect of over 65% in size
JMJD2A Tudor = qHTS Assay for Inhibitors of JMJD2A-Tudor Domain; Lysine-specific demethylase 4A (Homo sapiens), O75164; actives 4.4% (n = 390,000); Potency, µM (titrated, usually from 114 µM), for the others: at the top dose activity change, negative = inhibition, actives largely listed as inhibitors; AID 504339, 2011; AlphaScreen JMJD2A-Tudor / H3K4me3 peptide binding; further: potency means the concentration at half of the fitted maximal effect; on the % scale 0 is the no-effect control and ±100 the full control effect; nearly all actives have a fitted effect of over 50% in size
G9a block = qHTS Assay for Inhibitors of Histone Lysine Methyltransferase G9a | actives 8.8% (n = 350,000) | G9a H3K9 monomethylation, AlphaScreen, 2 h | AID 504332, 2011 | Histone-lysine N-methyltransferase EHMT2 (Homo sapiens), Q96KQ7 | Potency, µM (top dose mostly 102 µM), without a hit: at the highest dose activity, negative = inhibition, actives largely listed as inhibitors; further: potency means the concentration at half of the fitted maximal effect; on the % scale 0 is the no-effect control and ±100 the full control effect; nearly all actives have a fitted effect of over 75% in size
Target sequence (Q96KQ7 913-1193 limits assumed): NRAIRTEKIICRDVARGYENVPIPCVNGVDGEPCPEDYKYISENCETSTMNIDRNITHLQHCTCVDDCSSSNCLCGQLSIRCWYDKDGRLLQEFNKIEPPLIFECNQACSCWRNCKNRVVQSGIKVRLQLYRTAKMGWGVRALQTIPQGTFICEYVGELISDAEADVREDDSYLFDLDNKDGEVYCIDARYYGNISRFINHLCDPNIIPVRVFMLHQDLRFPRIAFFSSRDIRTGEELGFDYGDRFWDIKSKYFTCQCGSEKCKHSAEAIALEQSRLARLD
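Compounds were preincubated with 20 nM G9a for 15 min, after which biotinylated H3K9 peptide (500 nM) and SAM (20 uM) started a 2 h room-temperature reaction. Monomethylated product was quantified by antibody-based AlphaScreen chemiluminescence.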
HP1b binding inh = HTS for Inhibitors of HP1-beta Chromodomain Interactions with Methylated Histone Tails | actives 0.56% (n = 390,000) | Potency, µM (doses to about 114 µM), for inactives: top-dose activity change, negative = inhibition, actives largely listed as inhibitors | AlphaScreen HP1-beta / biotin-H3K9me3 peptide binding | Chromobox protein homolog 1 (Homo sapiens), P83916; further: potency means the concentration at half of the fitted maximal effect; nearly all actives have a fitted effect of over 70% in size
Target sequence (P83916 whole entry, looked up): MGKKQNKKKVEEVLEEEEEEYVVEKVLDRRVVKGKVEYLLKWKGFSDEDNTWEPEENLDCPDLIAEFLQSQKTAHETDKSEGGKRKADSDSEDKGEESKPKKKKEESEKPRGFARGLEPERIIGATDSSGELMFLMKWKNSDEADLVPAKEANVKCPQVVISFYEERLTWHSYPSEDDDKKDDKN
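Compound inhibition of the preformed complex between 50 nM HP1-beta and 50 nM biotinylated H3K9me3 peptide was read by AlphaScreen. Buffer was PBS pH 7.4 with 0.01% Tween-20. Incubations ran 30 min at room temperature, with 10 ug/mL donor/acceptor beads.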
BAZ2B block = qHTS Assay for Inhibitors of BAZ2B; Bromodomain adjacent to zinc finger domain protein 2B (Homo sapiens), Q9UIF8; AlphaScreen BAZ2B-H3K14Ac peptide displacement; Potency, µM (top dose mostly 114 µM), for inactives: at the highest dose activity change, negative = inhibition, actives largely listed as inhibitors; actives 4.4% (n = 360,000); AID 504333, 2011; further: potency means the concentration at half of the fitted maximal effect; on the % scale 0 is the no-effect control and ±100 the full control effect; nearly all actives have a fitted effect of over 60% in size
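AlphaScreen displacement: compounds (up to 110uM) incubated 30 min at room temperature with a preformed 50 nM BAZ2B/50 nM biotinylated H3K14Ac peptide complex in PBS pH 7.4 with Tween-20. Donor and acceptor beads at 10 ug/mL final added, 20 min light-protected before reading.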
PI5P4Ka inh = qHTS for Inhibitors of phosphatidylinositol 5-phosphate 4-kinase (PI5P4K) | max response, % | PI5P4Kalpha enzyme, ADP-Glo luminescence, 60 min; hits give low values | actives 1.2% (n = 330,000) | Phosphatidylinositol 5-phosphate 4-kinase type-2 alpha (Homo sapiens), P48426; active means max response of -50% or lower; inconclusive means between -30% and -50%; inactive means -30% or higher; further: value at the top dose of about 77 µM; on the % scale 0 is the no-effect control and ±100 the full control effect
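Reactions run in 0.038 M HEPES pH 7.4, 0.28 mM EGTA, 0.1% CHAPS and 5% DMSO, with PI5P4Kalpha, substrate, compound and 5 microM ATP final, one hour at room temperature. Readout is ADP-Glo luminescence.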
Active calls of the source: *; u = inconclusive; x = no result shown; [ ] = remark or other dose. Most compounds without a hit are left out; they make up all but 12% or so of the library. Unless noted, the call rests on the fitted dose curve; in most records, active means well fitted curve in the direction sought with a large enough effect; inconclusive means small, poorly fitted or top-dose-only effect, or another doubt; inactive means no such curve, though single readings can be large; an effect the other way counts as inactive or inconclusive.

SMILES | PLK1 PBD inh | JMJD2A Tudor | G9a block | HP1b binding inh | BAZ2B block | PI5P4Ka inh
CCOc1ccccc1NC(=O)c1nn(-c2ccc(OC)cc2)c(=O)c2c1c1ccccc1n2C | x | -5.0% | -41.0%[59 µM] | 24.4% | x | x
CCOC(=O)c1ccc(NC(=O)c2ccc(=O)n(Cc3cccc(C)c3)c2)cc1 | x | -16.5% | 7.0%[59 µM] | 17.7%[57 µM] | 2.9% | x
COc1ccc(CNC(=O)CCc2c(C)c3cc4c(C)c(C)oc4cc3oc2=O)cc1 | x | -35.5% | -30.9%[59 µM] | -5.8% | -13.3% | x
CCc1ccc(NC(=O)C(CC)n2c(=O)c(-c3ccccc3NC(C)=O)nc3ccccc32)cc1 (configuration not stated) | x | -9.9% | -14.3%[59 µM] | -2.3% | -23.7% | x
O=C(NCC1CCCO1)c1ccc2c(=O)n(-c3ccccc3)c(=S)[nH]c2c1 (configuration not stated) | 4.5% | 2.2% | -46.1% | 38.9% | x | -6.7
O=C(Nc1cc(C(=O)Nc2ccccc2C(=O)O)cc(C(=O)Nc2ccccc2C(=O)O)c1)c1ccccc1 | 21.2µM* | u | 73.8% | 5.5% | -15.0% | -81.5*
COc1ccc(CCn2c(-c3ccc(Cl)cc3)n[nH]c2=S)cc1OC | -1.4% | -20.8% | 2.24µM* | 36.3% | u | -1.3
NC(=O)C(c1ccccc1)c1ccc(C(=O)c2ccccc2)cc1 (configuration not stated) | 3.2% | -7.0% | -8.2% | 27.6% | 1.5% | 0.0
Cc1ccc(C(=O)N2CCCC(N3CCN(c4ccccc4C)CC3)C2)c(=O)[nH]1 (configuration not stated) | 4.0% | 50.1µM* | 10.4% | u | -5.5%[57.1 µM] | 1.6
NS(=O)(=O)c1cccc(NC(=O)CN2CCN(Cc3ccc4c(c3)OCO4)CC2)c1 | 2.6% | -13.2% | -9.2%[59 µM] | 15.1% | -2.0% | -1.1
CC(Oc1ccc(Br)cc1)C(=O)N(C)CC(=O)Nc1ccc(N2CCOCC2)cc1 (configuration not stated) | 0.6% | -31.1% | 50.1µM* | 20.0% | -9.7% | 7.9
Cc1cc(C)c2oc(=O)cc(CN3CCC(C)CC3)c2c1 | -5.6% | 9.1% | -3.9% | 46.5% | 3.1% | 2.7
Cc1ccc(OCc2nc(C#N)c(NCc3ccco3)o2)cc1 | -5.4% | u | 50.1µM* | -9.2% | 35.5µM* | 0.1
CC(C)CCNC(=O)c1ccc2c(c1)N(Cc1ccccc1F)C(=O)c1ccccc1S2=O (configuration not stated) | x | -11.4% | -22.7%[59 µM] | 30.4% | -15.4% | x
CC(NS(=O)(=O)c1ccc2c(c1)C(=O)c1cc(S(=O)(=O)NC(C)C(=O)O)ccc1-2)C(=O)O (configuration not stated) | -7.9% | 10µM* | 28.2µM* | u | -20.2% | -2.1
COc1cc(C2C3C(=O)N(c4ccc(F)cc4)C(=O)C3ON2c2ccccc2)ccc1O (configuration not stated) | 0.5% | 10.1% | -7.8%[2.33 µM] | 43.2% | 2.5% | 2.7
O=C(COC(=O)c1cn(-c2ccccc2)nc1-c1ccccc1)c1ccc([N+](=O)[O-])cc1 | x | x | 2.51µM* | x | u | x
Cc1cc(NN)nc2ccc(Cl)cc12 | -21.3% | u | 14.1µM* | 25.3% | -16.4% | 6.8
Cc1cc(S(=O)(=O)Nc2nc(CN3CCOCC3)nc3sc4c(c23)CCC4)ccc1F | -10.2% | -21.9% | x | 34.4% | x | -12.7
N#Cc1c(Cl)nc(-c2ccncc2)nc1-c1ccccc1 | 0.9% | u | 28.2µM* | 50.2% | 79.4µM* | -15.5
CN(C)S(=O)(=O)c1ccc(F)c(C(=O)Nc2ccccc2C(=O)NC2CC2)c1 | 2.9% | u | -6.4%[2.33 µM] | 28.1% | 1.4% | -6.4
C=CC(C)=C[C@@]1(C)SC(=O)C(C)=C1O | x | x | 34.3%[59 µM] | x | x | x
O=S(=O)(c1ccc2c(c1)OCCO2)N1CCN(S(=O)(=O)c2cccc3cccnc23)CC1 | x | -13.0% | x | x | x | x
O=C1CCCc2c1cc(-c1ccccc1)n2-c1ccccc1 | -12.5% | 39.8µM* | 44.7µM* | u | 25.1µM* | x

Screening results: PubChem BioAssay, National Center for Advancing Translational Sciences (NCATS)
